Our source for the growth values is PubChem BioAssay (NCI).

Test systems include SR leukemia; RPMI-8226 leukemia; OVCAR-8 ovarian; OVCAR-5 ovarian; OVCAR-4 ovarian; SK-OV-3 ovarian; IGROV1 ovarian; HS 578T breast; NCI/ADR-RES ovarian; T-47D breast; BT-549 breast; MDA-MB-435 melanoma; SW-620 colon; MCF7 breast; HCT-116 colon; HCC-2998 colon; KM12 colon; OVCAR-3 ovarian.
Assay in all cases: NCI-60 one-dose screen, 48 h (100 = growth as untreated, 0 = no growth, -100 = all killed)
Holding throughout (settings): 10 µM unless noted

About 83,000 compounds went through this panel and 20% of them were active in at least one assay; those are over-represented in the sample as a whole.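 Compound tested at a single concentration for 48 hours in 96-well plates; a percent growth value below 10 was scored as active.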 A number with no mark means an inactive call. Active and inactive are the calls of the source.

Regarding `Cc1ccccc1N1CCN(C2=C(Cl)C(=O)c3ncccc3C2=O)CC1`, the growth with SR leukemia is -24.1% (active); in the assay on RPMI-8226 leukemia, 11.5%; in the assay on OVCAR-8 ovarian, 70%; in the assay with OVCAR-5 ovarian, 98.4%; with OVCAR-4 ovarian it was 59%; with SK-OV-3 ovarian it was 95.8%. Moreover, the growth with IGROV1 ovarian is 77.3%; in the assay with HS 578T breast it was 57.4%; in the assay on NCI/ADR-RES ovarian, 73.7%; in the assay with T-47D breast it was -52.5% (active); with BT-549 breast, 99.1%; in the assay with MDA-MB-435 melanoma it was -62.9% (active). In addition, the growth is -27.8% (active) in the assay on SW-620 colon; -29.3% (active) in the assay with MCF7 breast; -95.2% (active) with HCT-116 colon; 105% in the assay on HCC-2998 colon; 87.2% in the assay on KM12 colon.
For `O=C(Nc1cc(C(F)(F)F)cc(C(F)(F)F)c1)Nc1ccc2oc(=O)ccc2c1`, the growth was 14% in the assay with SR leukemia; -21.5% (active) with RPMI-8226 leukemia; 14.2% in the assay with OVCAR-8 ovarian; 18% in the assay with OVCAR-5 ovarian; 32.6% in the assay on OVCAR-4 ovarian; -1.5% (active) with SK-OV-3 ovarian. The growth in the assay with IGROV1 ovarian is 17.3%; with HS 578T breast it was 36.8%; in the assay on NCI/ADR-RES ovarian, 4.16% (active); with T-47D breast, 4.8% (active); with BT-549 breast, 10%; with MDA-MB-435 melanoma, 3.64% (active). Also, the growth in the assay with SW-620 colon is 19.4%; in the assay on MCF7 breast it was 3.81% (active); in the assay on HCT-116 colon it was 2.09% (active); in the assay on HCC-2998 colon, 11.2%; with KM12 colon, 9.67% (active).
As to `COC(=O)c1cccc(NC2=C(Cl)C(=O)c3nc(C)ccc3C2=O)c1`, the growth in the assay on SR leukemia is 18.7%; in the assay on RPMI-8226 leukemia, 3.31% (active); in the assay on OVCAR-8 ovarian it was 77.4%; with OVCAR-5 ovarian, 99.8%; with OVCAR-4 ovarian it was -97.6% (active); in the assay on SK-OV-3 ovarian, 87.6%. Besides, the growth is -58.1% (active) in the assay with IGROV1 ovarian; 4.2% (active) in the assay on OVCAR-3 ovarian; 102% in the assay with HS 578T breast; -28.1% (active) in the assay on T-47D breast; 125% with BT-549 breast; -38.6% (active) in the assay on MDA-MB-435 melanoma. Further, the growth in the assay on SW-620 colon was 0.0392% (active); with MCF7 breast, -35.2% (active); in the assay on HCT-116 colon, 27.2%; in the assay with HCC-2998 colon, 105%; in the assay on KM12 colon it was 106%.
As to `CN(C)CC(=O)Nc1nc(-c2cccc(NS(=O)(=O)c3cccc4c(N(C)C)cccc34)c2)cs1`, the growth in the assay on SR leukemia is 74.9%; in the assay on RPMI-8226 leukemia, 60.6%; in the assay on OVCAR-8 ovarian, 82.6%; with OVCAR-5 ovarian, 105%; with OVCAR-4 ovarian, 87.1%; in the assay with SK-OV-3 ovarian it was 107%. Besides, the growth in the assay with IGROV1 ovarian was 90.7%; in the assay with HS 578T breast it was 90.6%; with NCI/ADR-RES ovarian, 76.8%; in the assay on T-47D breast it was 56.9%; in the assay on BT-549 breast it was 87.8%; in the assay on MDA-MB-435 melanoma it was 99%. Further, the growth is 105% in the assay on SW-620 colon; 68.3% in the assay on MCF7 breast; 80.1% in the assay with HCT-116 colon; 85.8% with HCC-2998 colon; 94.1% in the assay with KM12 colon.
In the case of `O=C(CSc1nnc(-c2ccc(Cl)cc2)n1-c1ccccc1)Nc1cccc(F)c1`, the growth with SR leukemia is 37.2%; with RPMI-8226 leukemia, 40.5%; in the assay with OVCAR-8 ovarian, 35.7%; in the assay on OVCAR-5 ovarian it was 41.9%; in the assay with OVCAR-4 ovarian, -46.4% (active); with SK-OV-3 ovarian, 78.6%. The growth was 20.3% in the assay on IGROV1 ovarian; 51.9% with OVCAR-3 ovarian; 28% in the assay on HS 578T breast; 50.4% in the assay with BT-549 breast; 49.6% in the assay with MDA-MB-435 melanoma; 30.9% with SW-620 colon. For the same compound, the growth in the assay with MCF7 breast is 39%; in the assay on HCT-116 colon, -13.8% (active); in the assay with HCC-2998 colon, 59.7%; in the assay with KM12 colon it was 53.3%.
For the compound `CCCCc1nc2c(N)nc3ccccc3c2n1Cc1ccc(OC)cc1`, the growth in the assay on SR leukemia was 46.2%; in the assay with RPMI-8226 leukemia, 34.1%; with OVCAR-8 ovarian, 67.4%; with OVCAR-5 ovarian, 82.4%; with OVCAR-4 ovarian, 58.1%; in the assay with SK-OV-3 ovarian, 74.8%. The growth was 56.8% in the assay with IGROV1 ovarian; 79.8% in the assay on HS 578T breast; 59.2% in the assay on NCI/ADR-RES ovarian; 65.3% with T-47D breast; 72% in the assay on BT-549 breast; 84% in the assay with MDA-MB-435 melanoma. Also, the growth was 68.6% with SW-620 colon; 59.7% with MCF7 breast; 32.5% in the assay on HCT-116 colon; 85.5% in the assay with HCC-2998 colon; 83.1% with KM12 colon.
As to `NCCNC(=O)c1cccc(COc2ccccc2NC(=O)c2cc(Br)c(Br)[nH]2)c1`, the growth with SR leukemia was 8.3% (active); in the assay with RPMI-8226 leukemia, 86.8%; in the assay with OVCAR-8 ovarian it was 64.6%; with OVCAR-5 ovarian, 101%; in the assay with OVCAR-4 ovarian it was 103%; in the assay with SK-OV-3 ovarian it was 136%. Besides, the growth with IGROV1 ovarian is 88%; in the assay on OVCAR-3 ovarian, 103%; in the assay on HS 578T breast, 100%; in the assay on T-47D breast, 75.9%; in the assay with BT-549 breast it was 130%; in the assay with MDA-MB-435 melanoma, 96.2%. Also, the growth with SW-620 colon was 35.1%; in the assay on MCF7 breast, 16.9%; in the assay with HCT-116 colon, 20.2%; with HCC-2998 colon it was 99.8%; in the assay on KM12 colon, 89.7%.
Regarding `O=S(=O)(Oc1ccc(-c2cn3ccsc3n2)cc1)c1cccc(C(F)(F)F)c1`, the growth in the assay on SR leukemia was 95.2%; in the assay on RPMI-8226 leukemia, 97.5%; in the assay on OVCAR-8 ovarian it was 101%; in the assay on OVCAR-5 ovarian, 107%; with OVCAR-4 ovarian, 96.5%; in the assay on SK-OV-3 ovarian, 108%. In addition, the growth in the assay with IGROV1 ovarian was 107%; in the assay on HS 578T breast it was 102%; in the assay on NCI/ADR-RES ovarian, 108%; in the assay on T-47D breast, 103%; with BT-549 breast, 119%; in the assay on MDA-MB-435 melanoma, 99.5%. The growth is 97.4% with SW-620 colon; 90.1% in the assay with MCF7 breast; 104% in the assay with HCT-116 colon; 120% with HCC-2998 colon; 102% in the assay with KM12 colon.
For `CCc1cccc2c3c(sc12)C(c1ccc(F)cc1)C(C#N)=C(/N=C/c1ccc(Cl)cc1)O3` (configuration not stated), the growth is 18.8% in the assay with SR leukemia; 21.5% in the assay on RPMI-8226 leukemia; 13.6% in the assay on OVCAR-8 ovarian; 29.1% with OVCAR-5 ovarian; 80.6% in the assay with OVCAR-4 ovarian; 42.6% in the assay with SK-OV-3 ovarian. Besides, the growth with IGROV1 ovarian was 29.9%; in the assay on HS 578T breast, -1.77% (active); with NCI/ADR-RES ovarian it was 7.87% (active); with T-47D breast, 30.7%; in the assay with BT-549 breast, 2.79% (active); with MDA-MB-435 melanoma, -5.71% (active). The growth in the assay with SW-620 colon is 37.6%; in the assay on MCF7 breast, 14%; with HCT-116 colon, 11.4%; with HCC-2998 colon, 10.3%; in the assay with KM12 colon, 16.1%.
